TDP1 cell noCPT: qHTS for Inhibitors of human tyrosyl-DNA phosphodiesterase 1 (TDP1): qHTS in cells in absence of CPT; AID 686978, 2013; DT40 Tdp1-/- hTDP1 cells, no CPT, ATP luminescence, 48 h; hit rate 15% among 420,000; Potency, µM (doses to about 46.2 µM), for inactives: top-dose activity change, negative = growth inhibition, usual class: inhibitors; also: potency is read from the fitted curve at half-maximal effect; nearly all actives have a fitted effect of over 55% in size
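Seeded 400 DT40-hTDP1 cells/well (vehicle DMSO, no 20 nM CPT); pinned compounds; ≥48 hr at 37 °C; CellTiter-Glo luminescence as viability measure.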
HT1080 IDH1KD tx: HT-1080 IDH1 knockdown cell toxicity (counter line); HT-1080 IDH1 knockdown viability, ATP luminescence, 48 h; Potency, µM (doses to about 46.1 µM), without a hit: top-dose activity, negative = toxicity, usual class: cytotoxic; hit rate 2% among 360,000;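 also: potency is read from the fitted curve at half-maximal effect; 0% = DMSO wells and -100% = cell-free medium wells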
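HT-1080-IDH1KD cells (IDH1 knocked down), 750/well in RPMI with 5% FBS, treated with compound 48 h at 37 degrees C. Viability by CellTiter-Glo luminescence, normalised to DMSO and no-cell wells; concentration-response curves classed.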
ELG1 repair inh: ELG1-dependent DNA repair inhibition. HEK293T ELG1-luciferase reporter, luminescence, 16 h; DNA damage induced by 5-fluorouridine. Potency, µM (titrated, usually from 46.1 µM), for inactives: at the highest dose activity change, negative = inhibition, most hits filed as inhibitors. hit rate 2.3% among 330,000; also: potency is read from the fitted curve at half-maximal effect; nearly all actives have a fitted effect of over 55% in size
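In this reporter screen, reduction of luminescence relative to DMSO vehicle indicated activity. Compounds and 5-fluorouridine were added together to 2,000 cells per well, incubated for 16 hr at 37 °C, then developed with ONE-Glo.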
HT1080-NT tox: kills 2HG-producing HT-1080-NT fibrosarcoma cells | hit rate 1.6% among 360,000 | HT-1080-NT fibrosarcoma viability, CellTiter-Glo ATP luminescence, 48 h | Potency, µM (top dose mostly 46.1 µM), without a hit: top-dose activity, negative = less viability, most hits filed as cytotoxic;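 also: NT is the 2HG producing partner of a matched IDH1 knockdown line; potency is read from the fitted curve at half-maximal effect; 0% = DMSO-treated cells and -100% = media-only wells without cells; nearly all actives have a fitted effect of over 55% in size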
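Toxicity toward the 2HG-producing NT line was scored as %Activity, normalised to DMSO and no-cell wells, from CellTiter-Glo luminescence after 48 hours' treatment.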
TDP1 cell CPT: DT40-hTDP1 cell growth loss with CPT | chicken DT40 Tdp1-/-;hTDP1 cells + 20 nM CPT, ATP luminescence, 48 h | hit rate 12% among 420,000 | Potency, µM (top dose mostly 46.2 µM), inactives show at the top dose activity change, negative = growth inhibition, actives largely listed as inhibitors; also: potency is read from the fitted curve at half-maximal effect; nearly all actives have a fitted effect of over 55% in size
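Chicken DT40 Tdp1-/- cells stably complemented with human TDP1 were seeded at 400 cells/well in medium containing 20 nM camptothecin, exposed to pin-transferred compounds, and grown at 37 °C for at least 48 hr. Viability was read as ATP luminescence.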
IL1B secr inh: inflammasome signaling inhibition, IL-1 beta readout; THP-1 LPS/ATP IL-1B secretion, AlphaLISA, 16 h; stronger effect = lower value; activity change, % at 57.5 µM; hit rate 4.7% among 360,000; in the data active = activity change below about -50%; inconclusive = mostly about -30% to -49%
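THP-1 cells pretreated 1 hr with compounds (up to 57.5 uM final), then stimulated with LPS (250 ng/mL final) plus ATP (1.25 mM final); secreted IL-1B measured by AlphaLISA after 16 hr, decreased signal indicating inhibition.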
* marks the source's active call; other numbers are inactive results; ? = inconclusive; · = not tested or not shown; [ ] = another dose, or the depositor's remark. The list is not random: actives were taken first. Their share in the collection is about 19%. Unless noted, calls follow the shape of the dose curve; as a rule, active = well fitted curve in the direction sought with a large enough effect; inconclusive = small, poorly fitted or top-dose-only effect, or another doubt; inactive = no such curve, though single readings can be large; an effect the other way counts as inactive or inconclusive. Unless noted, % is scaled to controls: 0 for no effect and ±100 for the full control effect.

SMILES | TDP1 cell noCPT | HT1080 IDH1KD tx | ELG1 repair inh | HT1080-NT tox | TDP1 cell CPT | IL1B secr inh
CCCCCCCCSc1nnc(/N=C/N(C)C)s1 | -3.6% | 2.6% | 0.4% | -5.2% | 20.7% | 16.0
CC1=CC(=C2C(=O)c3ccccc3C2=O)C=C(C)O1 | ? | 0.1% | ? | 3.8% | 10.3µM* | -4.0
CCN(c1ccccc1)S(=O)(=O)c1ccc(C(=O)N2CCCC(C(F)(F)F)C2)cc1 (stereo unspecified) | 23.1µM* | -7.8% | -1.6% | -3.6% | 8.2µM* | 1.6
C[N+]1(CC(=O)OC2CCCCCCCCCCC2)CCCC1 | 2.59µM* | ? | ? | ? | 4.11µM* | -6.5
CC(/C=C1\SC(=S)N(CCC(=O)Nc2ccc(O)cc2)C1=O)=C\c1ccccc1 | 18.4µM* | ? | -12.1% | -20.2% | 18.4µM* | -53.1*
O=C(COC(=O)COc1ccc(Br)cc1)NNC(=O)c1ccccc1 | ? | -4.6% | 15.2% | -2.7% | -0.8% | 0.0
CCc1cc(=S)n2c([nH]c3ccccc32)c1C#N | 23.1µM* | ? | ? | ? | 16.4µM* | 0.0
Cc1cc(C)c(-n2c(SCc3nc4ccccc4s3)n[nH]c2=O)c(C)c1 | 29.1µM* | -21.2% | -23.8% | -27.5% | ? | -94.9*
COc1ccccc1CNN | 5.8µM* | -2.9% | 20.1% | -3.8% | 2.59µM* | ?
O=C(Cc1ccc(Cl)cc1)Nc1nc2ccccc2[nH]1 | 2.06µM* | -23.8% | ? | -12.4% | 5.17µM* | -2.5
O=c1c2ccccc2n(CC(O)CN2CCCCC2)c2ccccc12 (stereo unspecified) | -19.1% | -12.0% | -3.2% | -18.6% | 0.9% | ·
COc1ccc(NC(=O)Cn2c(=O)cc(C)c3c(C)nn(C)c32)cc1 | 3.26µM* | · | · | · | ? | ·
Cc1ccc(-n2c(O)c(C=NC3CCS(=O)(=O)C3)c3ccccc3c2=O)cc1C (stereo unspecified) | 18.4µM* | -20.2% | -16.2% | -18.6% | 10.3µM* | ?
Cc1ccc2c(c1)c(=O)c1ccccc1n2CCCC(=O)Nc1c(F)cccc1F | -17.1% | · | · | · | -5.1% | ·
CC(C)Cn1c(N)c(C(=O)COC(=O)c2cccc(F)c2)c(=O)n(C)c1=O | ? | -6.5% | ? | -1.5% | ? | 9.0
COc1ccc(NC(=S)Nc2cccc(C(F)(F)F)c2)c(C)c1 | -13.2% | 2.0% | 2.5% | 12.0% | -27.7% | -10.4
COC(=O)C(C)(C(=O)OC)c1ccc([N+](=O)[O-])cn1 | 2.5% | -0.7% | -7.1% | 1.2% | 5.0% | -0.6
N#Cc1ncn(C2OC(CO)C(O)C2O)c1N (stereo unspecified) | 5.8µM* | -2.0% | · | -1.3% | 5.8µM* | -6.5
CCOC(=O)c1ccc(NC(=S)N2CCSC2c2ccc(Cl)cc2)cc1 (stereo unspecified) | 16.4µM* | -23.3% | 10.3% | -9.4% | ? | 18.8
CN1CCN(c2ccccc2NC(=O)c2cc3ccccc3o2)CC1 | ? | -21.4% | 4.0% | ? | ? | ?
COc1ccc(N2CCN(C(=O)c3cc4c(-c5ccccc5F)nn(C)c4s3)CC2)cc1 | 9.2µM* | · | · | · | ? | ·
C=C(C)Cn1c2ccc(NC(=O)CCc3cccc(Cl)c3)cc2c(=O)n1C | 14.6µM* | ? | · | ? | 18.4µM* | 37.7
Cc1ccc(CNC(=O)C(=O)NCC(c2cccs2)S(=O)(=O)c2ccccc2)cc1 (stereo unspecified) | 4.0% | · | · | · | -1.9% | ·
CCOC(=O)c1c(C)[nH]c(C=C2C(=O)CCCC2=O)c1O | -4.9% | 2.2% | -2.3% | -0.3% | ? | 6.7
CCO[C@H]1OC(C(=O)N2CCOCC2)=C[C@@H](c2cn(C(C)=O)c3ccccc23)[C@@H]1CCCO | -20.2% | 6.7% | -3.0% | -4.9% | -16.8% | 8.9
SMILES | TDP1 cell noCPT | HT1080 IDH1KD tx | ELG1 repair inh | HT1080-NT tox | TDP1 cell CPT | IL1B secr inh
O=C(Nc1cccc(C(=O)N2CCCCC2)c1)C1CCCCC1 | -5.3% | 9.5% | · | 12.6% | -16.1% | 14.0
Cc1ccc(S(=O)(=O)OCCC2=CC(=O)CCN2Cc2ccccc2)cc1 | ? | 0.6% | -0.4% | 1.3% | 16.4µM* | -28.3
CSc1ncccc1C(=O)NCC1Cc2cc(F)cc(-c3cncnc3)c2O1 (stereo unspecified) | -7.7% | · | · | · | 6.8% | ·
CCN1C(=O)[C@H]2[C@@H](c3ccc(C)cc3)N[C@]3(CCCN(Cc4ccc(C)cc4)C3=O)[C@H]2C1=O | 3.0% | ? | · | ? | ? | ?
CCCNC(=O)c1cc(C2CCCN(C(=O)c3ccccc3)C2)on1 (stereo unspecified) | -0.2% | 4.9% | · | 16.4% | 4.2% | 19.9
CC(C(=O)c1ccc(-c2ccccc2)cc1)[n+]1cccc(C(N)=O)c1 (stereo unspecified) | -10.0% | -13.6% | -16.2% | -10.4% | 11.1% | 7.4
COc1ccc(C)cc1NC(=O)c1ccc2c(O)c(S(=O)(=O)c3ccccc3)c(=O)[nH]c2c1 | 12.5% | 15.5% | 5.2% | -1.4% | 6.0% | 19.6
CCOC(=O)c1cnc2c(ccc3ccccc32)c1Nc1ccccc1OCC | -2.9% | · | · | · | 7.8% | ·
Cc1cccc(-n2c(O)c(C=NC3CCS(=O)(=O)C3)c3ccccc3c2=O)c1C (stereo unspecified) | ? | -8.8% | ? | -16.4% | 5.17µM* | -0.9
Cc1cnc(NC(=O)c2cccc(S(=O)(=O)N3CCOCC3)c2)s1 | 3.1% | 3.2% | -26.9% | 0.3%[9.24 µM] | -17.1% | 52.4
Nc1nc(Nc2ccccc2)sc1C(=O)c1ccccc1 | ? | ? | ? | ? | -13.5% | ·
COc1ccc(C(=O)/C=C/c2ccc(N3CCCCC3)c([N+](=O)[O-])c2)cc1 | ? | 2.6% | -19.8% | -1.8% | ? | -101.2*
CC(C)(C)NCCC(O)c1cc(C(F)(F)F)nc2c(C(F)(F)F)cccc12 (stereo unspecified) | 16.4µM* | ? | · | -26.7% | 20.6µM* | -87.6*
OCC1(CCOc2ccccc2)CCN(Cc2cn[nH]c2-c2ccc(F)cc2)CC1 | ? | 23.1µM* | -2.4% | ? | 2.6% | -57.1*
COc1ccc(CCNS(=O)(=O)c2ccc3c(c2)CCCC3)cc1OC | ? | -7.8% | ? | 7.7% | ? | 5.8
Cc1ccc2c(c1)-n1c(nc3ccccc3c1=O)C(Cc1ccccc1)NC2=O (stereo unspecified) | · | · | 3.2% | · | · | ·
COc1cc(/C=N\NC(=O)c2ccc(-c3ccccc3)cc2)cc(OC)c1OC(C)=O | -25.3% | -11.6% | -25.9% | -3.7% | ? | -50.0*

Bioassay records from PubChem.
